This is a sample that favours compounds with a hit; in the whole collection about 1.7% have one here.
PfHsp40 rescue – compounds rescuing yeast from Plasmodium falciparum HSP40 toxicity. S. cerevisiae expressing PfHsp40, growth rescue, ATP luminescence. growth rescue, % at 12.5 µM. hit rate 0.68% among 340,000. AID 504582; in the data active means growth rescue above about 28%, passing the limit was not always enough;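 further: yeast W303a lacking pdr1 and pdr3 grown in galactose medium; growth measured after three days at 30 °C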
PrPC surface inh – inhibitors of human cell surface prion protein PrPC; TR-FRET read-out; inhibition, % at 13.8 µM; hit rate 0.43% among 370,000; AID 720596; in the data active means inhibition above about 24%
SSB-PriA inh – inhibitors of Klebsiella pneumoniae PriA binding to SSB C-terminal tail | AlphaScreen SSBct-PriA binding, biotinylated peptide | inhibition, % at 33 µM | hit rate 0.6% among 430,000 | AID 1272365; in the data active means inhibition mostly above about 37%, no sharp cut-off; inactive means mostly below about 20%
Yp Topo-I inh – blocks Yersinia pestis topoisomerase I activity; Y. pestis Topo-I cleavage product accumulation, plate reader; activity, % at 10 µM; hit rate 0.064% among 360,000; in the data active means activity above about 50%, passing the limit was not always enough
BJeLR lethal – BJeLR cell viability loss | BJeLR (HRASV12) viability, CellTiter-Glo ATP luminescence, 48 h | inhibition, % (test concentration not listed) | hit rate 0.17% among 300,000; in the data active means inhibition above about 50%
PrP 5UTR inh – suppresses PrP 5' UTR mRNA reporter expression; hit rate 0.35% among 340,000; cell-based PrP 5' UTR mRNA reporter, plate reader; inhibition, % (no concentration beside the values); in the data active means inhibition above about 52%
PrP UTR cherry – prion 5' UTR mRNA inhibition, cherry-pick retest. inhibition, % at 2.5 µM. cell-based prion protein 5' UTR reporter, plate reader. shares compounds with PrP 5UTR inh. AID 504592. hit rate 48% among 1,100; in the data active means inhibition above about 54%
Hits are given with their value.

Results for CN(C)CCCNc1cc(O)c2ncccc2c1 ?
PfHsp40 rescue: inactive; PrPC surface inh: inactive; SSB-PriA inh: 47.9; Yp Topo-I inh: inactive; PrP 5UTR inh: inactive

How did O=C(NCCn1nc(-c2ccco2)ccc1=O)c1nc(-c2cnccn2)no1 do in these assays?
SSB-PriA inh: inactive

What do the screens show for `COc1ccc(OC)c(-c2nnc3n2N=C(c2ccc(OC)c(OC4CCCC4)c2)CS3)c1`?
PfHsp40 rescue: inactive; PrPC surface inh: inactive; SSB-PriA inh: inactive; Yp Topo-I inh: inactive; PrP 5UTR inh: 64.7; PrP UTR cherry: 85.5

Results for CCOc1ccccc1NC(=O)C(=O)NCCc1csc(-c2ccc(C(F)(F)F)cc2)n1 ?
SSB-PriA inh: inactive

What do the screens show for `CCOc1coc(C(=O)Nc2cccc(NC(C)=O)c2)cc1=O`?
SSB-PriA inh: inactive

How did COc1ccc(-n2ncc3c(N(C)C4CCCCC4)ncnc32)cc1 do in these assays?
PfHsp40 rescue: inactive; PrPC surface inh: inactive; SSB-PriA inh: inactive; Yp Topo-I inh: inactive; BJeLR lethal: inactive; PrP 5UTR inh: 78; PrP UTR cherry: 66

How did COc1c(C=O)c2c(c(OC)c1OC)-c1ccc(OC)c(=O)cc1C(NC(C)=O)CC2 (stereo not given) do in these assays?
PfHsp40 rescue: inactive; PrPC surface inh: inactive; SSB-PriA inh: inactive; Yp Topo-I inh: inactive; PrP 5UTR inh: 58; PrP UTR cherry: 86

What do the screens show for `Clc1ccccc1-c1nc(-c2ccccc2)n[nH]1`?
PfHsp40 rescue: inactive; PrPC surface inh: inactive; SSB-PriA inh: inactive; Yp Topo-I inh: inactive; BJeLR lethal: inactive; PrP 5UTR inh: inactive

Results for Cc1nc2cc(NC(=O)C3CCCN(c4ccc(=O)n(C)n4)C3)ccc2s1 (stereo not given) ?
SSB-PriA inh: inactive

What do the screens show for `O=C1NC(=O)/C(=C/c2cccc3ccccc23)S1`?
PfHsp40 rescue: inactive; PrPC surface inh: inactive; SSB-PriA inh: inactive; Yp Topo-I inh: inactive; BJeLR lethal: inactive; PrP 5UTR inh: inactive

What do the screens show for `S=c1nc(-c2ccccc2)[nH]c2ccc(Br)cc12`?
PfHsp40 rescue: inactive; PrPC surface inh: inactive; SSB-PriA inh: inactive; Yp Topo-I inh: inactive; BJeLR lethal: inactive; PrP 5UTR inh: inactive

How did Cc1ccc(CCC(=O)Nc2ncc(Cc3cccc(Cl)c3Cl)s2)o1 do in these assays?
PfHsp40 rescue: inactive; PrPC surface inh: inactive; SSB-PriA inh: inactive; Yp Topo-I inh: inactive; BJeLR lethal: inactive; PrP 5UTR inh: 53; PrP UTR cherry: 89

Results for COC(=O)c1ccc(CCc2cc(O)c(Br)cc2O)cc1 ?
PfHsp40 rescue: inactive; PrPC surface inh: inactive; SSB-PriA inh: inactive; Yp Topo-I inh: inactive; PrP 5UTR inh: 87; PrP UTR cherry: inactive

Results for COc1ccccc1-n1ncc2c(=O)[nH]c(SC(C)c3ccccc3)nc21 (stereo not given) ?
SSB-PriA inh: inactive

How did O=C(CSc1nn2c(-c3ccccc3Br)nnc2s1)Nc1cccc(Cl)c1 do in these assays?
SSB-PriA inh: inactive

How did COc1ccc(-c2nc(-c3ccccn3)no2)cc1 do in these assays?
PfHsp40 rescue: inactive; PrPC surface inh: inactive; SSB-PriA inh: inactive; Yp Topo-I inh: inactive; PrP 5UTR inh: 91.5; PrP UTR cherry: 90.9

How did CCOC(=O)C(C)Oc1cccc2c(=O)n(CC(=O)NCc3ccc(F)cc3)ccc12 (stereo not given) do in these assays?
PfHsp40 rescue: inactive; PrPC surface inh: inactive; SSB-PriA inh: inactive; Yp Topo-I inh: inactive; BJeLR lethal: inactive; PrP 5UTR inh: 79; PrP UTR cherry: 91

How did Cn1c(O)c(N=Nc2nc3c(c(=O)n(Cc4ccc(Cl)cc4)c(=O)n3C)n2C)c(=O)n(C)c1=O do in these assays?
SSB-PriA inh: inactive

Results for CC(C)(C)OC(=O)N1CCC(c2cc(C(N)=O)n[nH]2)CC1 ?
SSB-PriA inh: 39.0

What do the screens show for `O=C(N/N=C/c1ccncc1)c1cccc(N/N=C/c2ccncc2)c1`?
PfHsp40 rescue: inactive; PrPC surface inh: inactive; Yp Topo-I inh: inactive; BJeLR lethal: inactive; PrP 5UTR inh: 71.6; PrP UTR cherry: inactive

How did CCOC(=O)N1CCC(Nc2c(-c3ccc(C)c(C)c3)c(=O)c2=O)CC1 do in these assays?
PfHsp40 rescue: inactive; PrPC surface inh: inactive; SSB-PriA inh: inactive; Yp Topo-I inh: inactive; BJeLR lethal: inactive; PrP 5UTR inh: 73.2; PrP UTR cherry: inactive

What do the screens show for `O=C(NN1C(=O)C2C3C=CC(C4CC34)C2C1=O)c1ccc(Br)cc1` (stereo not given)?
PfHsp40 rescue: inactive; PrPC surface inh: inactive; SSB-PriA inh: inactive; Yp Topo-I inh: inactive; BJeLR lethal: inactive; PrP 5UTR inh: 58; PrP UTR cherry: 68

How did O=C(C[n+]1cccc(Br)c1)c1ccccc1 do in these assays?
PfHsp40 rescue: inactive; PrPC surface inh: inactive; SSB-PriA inh: inactive; Yp Topo-I inh: inactive; BJeLR lethal: inactive; PrP 5UTR inh: inactive

Results for O=C(NC1CCCCC1)c1cc(C(=O)c2ccccc2Br)c[nH]1 ?
PfHsp40 rescue: inactive; PrPC surface inh: inactive; SSB-PriA inh: inactive; Yp Topo-I inh: inactive; BJeLR lethal: inactive; PrP 5UTR inh: 71; PrP UTR cherry: inactive

How did CCOc1ccc(/C=C2\SC(=S)N(CCC(=O)O)C2=O)cc1 do in these assays?
PfHsp40 rescue: inactive; PrPC surface inh: inactive; SSB-PriA inh: inactive; Yp Topo-I inh: inactive; BJeLR lethal: inactive; PrP 5UTR inh: 68; PrP UTR cherry: 71

Results for Cc1cc(C)n(CCC(=O)Nc2cccnc2)n1 ?
SSB-PriA inh: inactive

How did O=C(Nc1cccc(C(F)(F)F)c1)c1ccc(=O)[nH]n1 do in these assays?
SSB-PriA inh: inactive

What do the screens show for `CC12CCC(O)CC1CCC1C2CCC2(C)C(C3=CC(=O)OC3)CCC12O` (stereo not given)?
PfHsp40 rescue: inactive; PrPC surface inh: inactive; SSB-PriA inh: inactive; Yp Topo-I inh: inactive; PrP 5UTR inh: 79; PrP UTR cherry: 82

What do the screens show for `CC(C)c1ccc(NC(=S)Nc2ccc(OC(F)(F)F)cc2)cc1`?
PfHsp40 rescue: inactive; PrPC surface inh: inactive; SSB-PriA inh: inactive; Yp Topo-I inh: inactive; BJeLR lethal: inactive; PrP 5UTR inh: inactive

What do the screens show for `C=CCNc1sc(C(=O)c2ccccc2)c(N)c1-c1nc2ccccc2s1`?
PfHsp40 rescue: inactive; SSB-PriA inh: 54.1; Yp Topo-I inh: inactive; BJeLR lethal: inactive; PrP 5UTR inh: inactive

What do the screens show for `CC(=O)OC1CC(OC2C(O)CC(OC3C(O)CC(OC4CCC5(C)C(CCC6C5CC(O)C5(C)C(C7=CC(=O)OC7)CCC65O)C4)OC3C)OC2C)OC(C)C1OC1OC(CO)C(O)C(O)C1O` (stereo not given)?
PfHsp40 rescue: inactive; PrPC surface inh: inactive; SSB-PriA inh: inactive; Yp Topo-I inh: inactive; PrP 5UTR inh: 90; PrP UTR cherry: 90

How did CCOc1ccc(NC(=S)NC23CC4CC(CC(C4)C2)C3)cc1 do in these assays?
PfHsp40 rescue: inactive; PrPC surface inh: inactive; SSB-PriA inh: inactive; Yp Topo-I inh: inactive; BJeLR lethal: inactive; PrP 5UTR inh: inactive

What do the screens show for `CNCC(=O)O`?
PfHsp40 rescue: inactive; PrPC surface inh: inactive; SSB-PriA inh: inactive; Yp Topo-I inh: inactive; PrP 5UTR inh: 92.5; PrP UTR cherry: inactive

Results for COc1ccc(C(C)=NNC(=O)c2cc(C)[nH]n2)c(OC)c1 ?
SSB-PriA inh: inactive

Results for CCCS(=O)(=O)N1CCCC(C(=O)NC2CCCC(C)C2C)C1 (stereo not given) ?
PfHsp40 rescue: inactive; PrPC surface inh: inactive; SSB-PriA inh: inactive; Yp Topo-I inh: inactive; BJeLR lethal: inactive; PrP 5UTR inh: 85.6; PrP UTR cherry: inactive

Results for O=c1[nH]c(O)c(C=NC2CCCCC2)c(=O)[nH]1 ?
PfHsp40 rescue: inactive; PrPC surface inh: inactive; SSB-PriA inh: inactive; Yp Topo-I inh: inactive; BJeLR lethal: inactive; PrP 5UTR inh: inactive

What do the screens show for `Cc1oc(=O)c(NC(=O)c2ccccc2)cc1C(N)=O`?
PfHsp40 rescue: inactive; PrPC surface inh: inactive; SSB-PriA inh: inactive; Yp Topo-I inh: inactive; PrP 5UTR inh: inactive

Results for Cc1noc(-c2sccc2NC(=O)C2c3ccccc3Oc3ccccc32)n1 ?
SSB-PriA inh: inactive

Compound activity from PubChem BioAssay.
